# Screen size: about 67,000 compounds; about 300 (0.45%) showed an effect of 50% or more. What follows is part of a selection rich in strong results, with near analogues and random picks from the rest.
# Target: Polyketide synthase Pks13 (Mycobacterium tuberculosis (strain ATCC 25618 / H37Rv)) (UniProt I6X8D2)
# Assay: Mycobacterium tuberculosis Polyketide synthase 13 Thioesterase (PKS13)
# Format: functional
# Parameters: scale not given: in the data most compounds retested in dose-response had high values
# Details: 30 µM
# Chain of Polyketide synthase Pks13 (Mycobacterium tuberculosis (strain ATCC 25618 / H37Rv)) (I6X8D2 whole entry): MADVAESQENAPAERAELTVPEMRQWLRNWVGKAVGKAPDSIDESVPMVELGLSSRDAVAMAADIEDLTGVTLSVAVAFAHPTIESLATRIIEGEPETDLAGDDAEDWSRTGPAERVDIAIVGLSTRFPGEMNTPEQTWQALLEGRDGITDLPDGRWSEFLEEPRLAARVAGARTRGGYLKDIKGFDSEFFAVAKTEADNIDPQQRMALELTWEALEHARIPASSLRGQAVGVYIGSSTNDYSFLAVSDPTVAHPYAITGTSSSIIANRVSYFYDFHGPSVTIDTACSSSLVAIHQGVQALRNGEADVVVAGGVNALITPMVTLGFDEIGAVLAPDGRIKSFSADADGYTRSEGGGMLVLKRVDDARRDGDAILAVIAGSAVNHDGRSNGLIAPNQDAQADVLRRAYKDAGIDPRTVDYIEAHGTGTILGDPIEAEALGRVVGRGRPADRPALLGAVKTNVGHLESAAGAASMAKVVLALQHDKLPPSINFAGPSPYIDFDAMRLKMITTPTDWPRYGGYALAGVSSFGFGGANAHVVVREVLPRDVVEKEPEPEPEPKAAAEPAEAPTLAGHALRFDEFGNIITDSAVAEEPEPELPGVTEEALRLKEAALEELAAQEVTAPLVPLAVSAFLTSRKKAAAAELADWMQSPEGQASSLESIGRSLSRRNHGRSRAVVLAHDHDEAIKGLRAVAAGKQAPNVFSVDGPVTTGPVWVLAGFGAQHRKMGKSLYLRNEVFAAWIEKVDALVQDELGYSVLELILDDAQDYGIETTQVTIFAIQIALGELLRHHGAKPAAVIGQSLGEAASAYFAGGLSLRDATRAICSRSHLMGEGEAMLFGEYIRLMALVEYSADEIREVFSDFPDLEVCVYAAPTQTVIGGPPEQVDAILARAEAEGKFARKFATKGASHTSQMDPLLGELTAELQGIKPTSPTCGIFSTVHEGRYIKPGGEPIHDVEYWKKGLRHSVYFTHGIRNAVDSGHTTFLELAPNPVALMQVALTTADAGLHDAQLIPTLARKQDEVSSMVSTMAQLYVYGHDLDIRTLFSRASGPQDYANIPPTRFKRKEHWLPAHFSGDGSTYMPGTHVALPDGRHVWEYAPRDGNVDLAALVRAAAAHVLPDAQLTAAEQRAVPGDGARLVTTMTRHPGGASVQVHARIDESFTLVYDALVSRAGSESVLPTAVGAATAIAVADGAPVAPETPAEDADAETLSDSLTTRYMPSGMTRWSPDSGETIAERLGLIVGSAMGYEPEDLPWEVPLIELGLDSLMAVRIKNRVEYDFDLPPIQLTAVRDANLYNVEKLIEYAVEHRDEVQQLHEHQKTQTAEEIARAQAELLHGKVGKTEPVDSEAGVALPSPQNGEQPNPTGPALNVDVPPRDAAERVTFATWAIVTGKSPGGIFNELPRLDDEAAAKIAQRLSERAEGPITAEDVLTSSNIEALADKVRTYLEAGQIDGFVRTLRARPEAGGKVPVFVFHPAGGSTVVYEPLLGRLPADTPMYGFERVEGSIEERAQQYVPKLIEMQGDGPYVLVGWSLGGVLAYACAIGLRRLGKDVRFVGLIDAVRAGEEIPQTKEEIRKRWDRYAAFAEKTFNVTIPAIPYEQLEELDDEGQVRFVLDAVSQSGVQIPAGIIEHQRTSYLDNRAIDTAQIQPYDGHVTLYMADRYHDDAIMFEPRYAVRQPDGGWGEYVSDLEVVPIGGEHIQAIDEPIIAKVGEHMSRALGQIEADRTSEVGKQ
row,SMILES,Percent Effect
1,COc1cccc(CNC[C@@]2(COc3cccnc3)C[C@@H](O)[C@@H](O)C2)c1,3.65%
2,COc1cccc(C2CCCN2C(=O)c2cc3c([nH]c2=O)CCC3)c1 (centres undefined),43.2%
3,CCN1C(=O)C[C@@H]2[C@@H]1CCN2S(=O)(=O)Cc1ccc(C)cc1,16.4%
4,COc1cc2nc(NCc3ccc(C)nc3)nc(N)c2cc1OC,-17.5%
5,O=C(CSc1ccccn1)N1CCN(CCO)[C@@H]2CS(=O)(=O)C[C@@H]21,0.423%
6,COc1ccccc1-c1ccnc2nc(N3CCCCC3)[nH]c(=O)c12,71.7%
7,CCNC(=O)c1nnc2ccc(N3CCOCC3)cc2n1,48.2%
8,Cc1ccsc1CN1CC[C@H]2OCC[C@@]2(C(=O)N2CCCO2)C1,-17.7%
9,CN1CCc2ccc(NCc3cccs3)cc2C1=O,126%
10,c1cncc(CN2CCN3C[C@H](Oc4cncnc4)C[C@H]3C2)c1,0.84%
11,Cc1noc(C)c1CN1C[C@@H]2CCCO[C@@H]2[C@H](Nc2ccccn2)C1,-22.7%
12,CNC(=O)c1cc2c(nc1NC(C)C)CCNCC2,73.6%
13,COCCCN1CCC(CNc2nccc(-c3cnn(C)c3)n2)C1 (centres undefined),-31.5%
14,Cn1nc(C2CCCN2)c2c(C(=O)NCC(F)(F)F)cc(C3CC3)nc21 (centres undefined),119%
15,COC[C@@H]1CC[C@H]2[C@H](CCN2S(=O)(=O)Cc2ccccc2)O1,-27.3%
16,CCc1ccc(CN2CCN(Cc3ncc[nH]3)[C@H]3CS(=O)(=O)C[C@H]32)nc1,-7.95%
17,Cc1nc(COC[C@@]23CCC[C@@H]2CN(CC2CCOCC2)C3)cs1,-23.1%
18,CCc1nnc(Nc2cccc(C3CCN(C(=O)CNC)CC3)n2)s1,-24.5%
19,COCCNC(=O)C[C@@H]1COC[C@H]2CN(Cc3cccnc3)C[C@@H]12,7.6%
20,NC(=O)c1cc(C2CC2)nc2ccc(F)cc12,87.8%
21,COCCN1CCCC2(CCN(c3nccc4ccccc34)C2)C1=O (centres undefined),10.3%
22,O=C(C[C@@H]1COC[C@H]2CN(C3CCC3)C[C@@H]12)NCc1cccnc1,0.641%

row,SMILES,Percent Effect
1,CC(=O)NC[C@@]1(COc2cnccn2)C[C@@H](O)[C@@H](O)C1,-8.58%
2,CCN1C[C@H]2CCN(C(=O)Nc3ccccc3C)CC[C@H]2S1(=O)=O,-46.2%
3,CNC(=O)[C@@]12CCCN(c3ncccn3)[C@@H]1CN(c1ncc(C)cn1)C2,-27.3%
4,CC(C)Cc1nc(CN2CCc3onc(-c4cccc(F)c4)c3C2)no1,3.75%
5,NC(=O)N1CCCC(C(=O)N2CCN(c3nsc4ccccc34)CC2)C1 (centres undefined),-37.1%
6,CCc1n[nH]c(C2CN(C(=O)c3ncoc3CC)CCO2)n1 (centres undefined),-48.2%
7,CCOCc1ccc(CNc2cncc(-n3cccn3)n2)cc1,-10.5%
8,O=C(Nc1nc2c(s1)CN(S(=O)(=O)C1CC1)CC2)c1c(F)cccc1F,-2.3%
9,CCc1noc(Cn2c(=O)c3c(C(F)(F)F)cc(C)nc3n2C)n1,64.5%
10,O=C([C@H]1C[C@H]2OCC[C@H]2N(Cc2ccccn2)C1)N1CCCCO1,-14.6%
11,Cc1cccc(CN2C[C@H](OCc3csc(C)n3)[C@H]3COC[C@H]32)n1,-2.96%
12,O=C(NC1CCC1)[C@H]1C[C@@H]2CN(S(=O)(=O)c3ccccc3)C[C@H]1O2,-31.3%
13,COC(=O)CNC(=O)c1nc(-c2ccccc2OC)c2cnccn12,118%
14,COc1ccccc1CN1CCCC(Cc2nccnc2N)C1 (centres undefined),-2.41%
15,O=C(c1cnn2ccccc12)N1CCCC(OCc2ccccn2)C1 (centres undefined),-9.11%
16,CN1CCN(C(=O)c2cnc3c(cnn3C3CCCC3)c2)CC1,-58.3%
17,CCOc1ccc2nc(CN3CCC(CN)C3)ccc2c1 (centres undefined),-11.4%
18,COc1ccc2nc(C3CC3)cc(C(=O)NCCc3nnc[nH]3)c2c1,-11.9%
19,N#Cc1c(C2CC2)cc(-c2ccc(O)cc2)nc1N,44.4%
20,COc1cccc(N2CCN(CC(O)c3ccc(C)cc3)CC2)c1 (centres undefined),-26.6%
21,Cc1nccc([C@@H]2C[C@@H]3CCN(Cc4cccs4)C[C@H]3O2)n1,-9.54%
22,CN(C)[C@@H]1CN(C(=O)Cc2cccc(F)c2)[C@@H]2CCCO[C@H]12,-3.8%

row,SMILES,Percent Effect
1,CC(C1CC1)N(C)C(=O)c1cnc(-c2ccc3c(c2)OCO3)s1 (centres undefined),-13%
2,CCCN1CCN(C(=O)c2ccc(Cl)cn2)[C@H]2CS(=O)(=O)C[C@H]21,5.71%
3,O=C(Cc1ccccn1)N1CCC2(CC1)[C@H](O)C[C@@H]2O,7.55%
4,Cc1c(C(=O)N2CCOCC2)nnn1-c1ccc2ncccc2c1,67.3%
5,O=C1CC(c2ccccc2)c2sc(C(=O)O)c(-c3ccccc3)c2N1 (centres undefined),-32%
6,CN(C)S(=O)(=O)N1C[C@@H]2CC[C@H](C1)N(C/C=C/c1ccc(F)cc1)C2,-0.937%
7,c1ccc2oc(CCCN3CCCC3Cn3cncn3)nc2c1 (centres undefined),-10.8%
8,COc1ccc2nc(C3CC3)cc(C(=O)NCc3noc(C)n3)c2c1,83.5%
9,CCc1n[nH]c(C2CN(C(=O)Cn3ccccc3=O)CCO2)n1 (centres undefined),-11.9%
10,NS(=O)(=O)Cc1ccc(CNc2cncc(-n3cccn3)n2)cc1,133%
11,Cn1cccc1-c1cc(C(=O)NCCCc2csc(N)n2)[nH]n1,3.3%
12,Cc1noc(C)c1CCC(=O)NCC1(O)CCN(c2ccccn2)C1 (centres undefined),1.81%
13,COCc1nc(C(=O)N2CCCC2c2ccc(OC)cc2)cs1 (centres undefined),76.5%
14,COC(=O)c1sc2cccc(F)c2c1CNC(=O)C1CCOC1 (centres undefined),68.2%
15,Cc1nc(-c2ccc(Cl)s2)sc1C(=O)NCCCC(N)=O,54.9%
16,CN(C)c1ccc(-c2nnc([C@H]3CCN(C4CCCCC4)C3)o2)cc1,58.9%
17,O=C(O)[C@]12CCCN(Cc3ccncc3)[C@@H]1CCN(c1cnccn1)C2,-7.13%
18,COC(=O)CNC(=O)c1scnc1C,-29.3%
19,Cc1ncc(CN)c(-c2cn(C)c3ccccc23)n1,140%
20,Cc1nnc([C@H]2CCN(CCCc3ccccc3)C2)o1,8.46%
21,Cc1nc(N2CCCC2)ncc1C(=O)Nc1ccc(Br)cc1,-0.502%
22,Fc1cnc(N2CCO[C@H]3CN(CC4CCCC4)C[C@H]32)nc1,-14.5%

row,SMILES,Percent Effect
1,Cc1cc(C)n(-c2cncc(NCCNC(=O)CC3CCCC3)n2)n1,-10.3%
2,O=C1OCCN1CC(=O)N1C[C@H]2CC[C@@H]1CN(C(=O)c1ccccn1)C2,-14.6%
3,Cc1oc(C(C)C)cc1C(=O)N1C[C@H]2CC[C@@H]1CN(C(=O)N(C)C)C2,-5.27%
4,O=C1[C@@H]2CCN(CC3CC3)C[C@@H]2OCCN1c1ccsc1,2.34%
5,Cc1cc(NCc2cccc(C#N)c2)ccc1Br,58.5%
6,CCOC1CCN(CCc2nc(-c3cccc(Cl)c3)no2)CC1,8.68%
7,c1ccc2oc(CN3CCCCC3Cn3cncn3)nc2c1 (centres undefined),-0.333%
8,COc1cccc(CN2CCC3(CCN(c4ncc(F)cn4)CC3)C2)c1,14.4%
9,COC(=O)C(C)(C)NC(=O)c1cnc(C(C)(C)C)s1,-10.1%
10,c1ccc(NC[C@@H]2CCC[C@@H]3CN(Cc4cccnc4)C[C@@H]32)nc1,-17.4%
11,C1CC(N2C[C@@H]3COC[C@]3(COCC3CCOCC3)C2)C1,-9.77%
12,CN(CCc1cccs1)C(=O)Nc1ccc2c(c1)C(=O)N(C)CC2,31.9%
13,CCCOc1ccc(CNc2cncc(-n3cccn3)n2)cc1,34.6%
14,COCC(=O)Nc1cnc(N2CCOCC2)nc1,-16%
15,Cc1nn(C)c(C)c1-c1cc(-c2cc(CC(=O)O)cs2)nc(N)c1C#N,47.9%
16,CC(=O)N1CCO[C@@H]2CN(C(=O)c3ccccc3)CC[C@@H]2C1,7.28%
17,N#Cc1cccc(N2CCC(CO)(CCCc3ccccc3)CC2)n1,67.6%
18,COc1cnc(N2CCN(C)CC2)nc1-c1ccnn1C,68%
19,Cc1cccc(CN2C[C@@H]3CN(C(=O)C4CCOC4)C[C@@H]3C2=O)c1 (some centres undefined),-8.77%
20,CCC1(CC)Cc2ccccc2-c2nc(NCCCO)[nH]c(=O)c21,88.8%
21,CCC1=N[C@@]2(CC[C@@H]3CN(S(=O)(=O)CC)C[C@@H]32)C(=O)N1CCOC,-31.3%
22,Cc1nc(-c2ccc(Cl)s2)sc1C(=O)N(C)CC(N)=O,88.9%

row,SMILES,Percent Effect
1,COc1cccc(CN2CCC3(CCN(c4ncc(C)cn4)CC3)C2)c1,66.7%
2,CN1CC2(CCCN(Cc3nnc(-c4ccco4)o3)CC2)OC1=O (centres undefined),62.4%
3,c1cc(CN2C[C@H](OCC3CCOCC3)[C@H]3COC[C@H]32)cs1,1.55%
4,CCOc1ccc2[nH]c(=O)c(CN3CCCC3c3ccccn3)cc2c1 (centres undefined),-32.9%
5,O=C1CC(NCc2cnc(-c3cccs3)nc2)CN1c1ccccc1 (centres undefined),-18.1%
6,COCCCN1C(=O)CC[C@H]2CN(Cc3ccc4occc4c3)CC[C@H]21,-8.86%
7,COc1cccc(C(=O)N2CCc3c(nc(N)[nH]c3=O)C2)c1OC,-13.9%
8,CNC(=O)N1C[C@H]2N(c3ncccn3)CCC[C@@]2(C(=O)NCC2CC2)C1,-22%
9,Cc1nc(CO[C@H]2CN(Cc3ccccn3)[C@@H]3CCCO[C@H]23)cs1,1.71%
10,O=C(NCc1ccccn1)[C@H]1COC[C@H]2CN(C3CCCC3)C[C@H]21,-25.1%
11,c1csc(-c2noc(CCCN3CCCC3Cn3cncn3)n2)c1 (centres undefined),111%
12,CO[C@@H]1CC[C@H]2[C@H]1OCCN2CC1CC1,-4.52%
13,Fc1ccc(CN2CCO[C@H]3[C@H](Oc4ccccn4)CC[C@@H]32)cc1,13.6%
14,O=C(c1cnccn1)N1CCN2C[C@H](OCc3ccccn3)C[C@H]2C1,-10.5%
15,Cc1cnc(N2CC[C@@H]3O[C@@H](COCC(=O)N(C)C)CC[C@@H]32)nc1,-4.2%
16,COCCN1C(=O)[C@]2(CC[C@@H]3CN(C(=O)NCC(C)C)C[C@@H]32)N=C1C,-6.17%
17,CCOc1ccc(NC2CCN(CC(F)(F)F)C2=O)cc1C (centres undefined),7.36%
18,COC(=O)Nc1ccc(CNc2cncc(-n3cccn3)n2)cc1,25.1%
19,Cc1cc(C)nc(N2CC[C@@]3(O)CCN(S(=O)(=O)N(C)C)C[C@H]3C2)n1,-22.2%
20,COc1ccc2nc(C[C@@H]3C[C@@H](C(C)C)[C@H](CN)C=C3C)[nH]c2n1,56.2%
21,CC(C)c1noc(CN(CCC2CCCCC2)CC(N)=O)n1,-4.56%

# From ChEMBL document CHEMBL3988442, “University of Dundee, Small-Polar-MMV Screening Library” (2021)
